MARV entry inh = blocks Marburg virus binding to or entry into cells; Marburg virus pseudotyped entry inhibition, cell reporter; Potency, µM (top dose mostly 37.8 µM), without a hit: top-dose activity change, negative = inhibition, hits mostly inhibitors; actives 1.8% (n = 300,000); AID 540276; calls by dose curve; tested in HEK293 cells; also: potency is read from the fitted curve at half-maximal effect; % is scaled to controls: 0 for no effect and ±100 for the full control effect
CHX counter = counter-screen hit for Shiga toxin inhibitors, cycloheximide; cell reporter, cycloheximide protein synthesis inhibition counterscreen; max response, %; actives 12% (n = 300,000); AID 2314; in the data active = max response mostly above about 13%, no sharp cut-off; inactive = mostly below about 14%; also: read at 38.3 µM for the half of the compounds with a filed dose; 0% is about no effect
LASV entry inh = blocks Lassa virus binding to or entry into cells; AID 540256; Lassa virus pseudotype entry inhibition, cell reporter; Potency, µM (series often up to 37.9 µM), for the others: at the top dose activity change, negative = inhibition, actives largely listed as inhibitors; actives 1.2% (n = 300,000); calls by dose curve; tested in HEK293 cells; also: potency is read from the fitted curve at half-maximal effect; % is scaled to controls: 0 for no effect and ±100 for the full control effect; nearly all actives have a fitted effect of over 50% in size
Vaccinia Venus = vaccinia inhibition (Venus reporter); actives 0.46% (n = 330,000); Potency, µM (series often up to 36.5 µM), for the others: at the top dose activity change, negative = inhibition, most hits filed as inhibitors; Vaccinia virus Venus reporter expression, fluorescence; AID 720580; calls by dose curve; tested in A549 cells; also: potency is read from the fitted curve at half-maximal effect; % is scaled to controls: 0 for no effect and ±100 for the full control effect; nearly all actives have a fitted effect of over 30% in size
Shiga inhibitor = Shiga toxin inhibition | actives 9.2% (n = 290,000) | inhibition, % at 38.7 µM | Vero cells, Shiga toxin protein synthesis inhibition reporter; in the data active = inhibition mostly above about 28%, no sharp cut-off; inactive = mostly below about 43%; also: 0% is about no effect
VACV mCherry inh = vaccinia inhibition (mCherry reporter) | Vaccinia virus mCherry reporter infection, fluorescence | Potency, µM (top dose mostly 36.5 µM), for inactives: at the highest dose activity change, negative = inhibition, hits mostly inhibitors | actives 0.63% (n = 310,000) | AID 720579; calls by dose curve; tested in A549 cells; also: potency is read from the fitted curve at half-maximal effect; % is scaled to controls: 0 for no effect and ±100 for the full control effect; nearly all actives have a fitted effect of over 35% in size
Starred values were filed as active, the others as inactive; ! = not confirmed by another sample; [ ] = another dose, or the depositor's remark. Shown is part of a subset that was picked to be rich in hits.

What do the screens show for `CCOc1ccc(NC(=O)CSC2=Nc3ccccc3C3=NC(CCC(=O)NCc4ccccc4)C(=O)N23)cc1` (stereo not given)?
LASV entry inh: 15.9%[46.1 µM]; Vaccinia Venus: -29.2%; VACV mCherry inh: -26.0%

How did c1ccc2oc(NC3=NCN(CC4CCCO4)CN3)nc2c1 (stereo not given) do in these assays?
MARV entry inh: 4.5%; CHX counter: 28.7*; LASV entry inh: inconclusive; Shiga inhibitor: 81.4*

What do the screens show for `CCN(c1cccc(C(F)(F)F)c1)S(=O)(=O)c1ccc2c(c1)CCN2C(C)=O`?
MARV entry inh: inconclusive; CHX counter: -3.5; LASV entry inh: 17.8µM*; Vaccinia Venus: inconclusive; Shiga inhibitor: -10.8; VACV mCherry inh: inconclusive

How did Cc1ccc(C)c(OCc2nc3ccccc3n2C)c1 do in these assays?
MARV entry inh: inconclusive; LASV entry inh: 1.3%[46.1 µM]; Vaccinia Venus: -11.2%; VACV mCherry inh: -5.6%

How did O=C(CN(C(=O)CNS(=O)(=O)c1ccccc1)c1ccc2c(c1)OCCO2)NC1CCCCC1 do in these assays?
MARV entry inh: 14.8%; CHX counter: 24.0*; LASV entry inh: 7.9%; Vaccinia Venus: -18.0%; Shiga inhibitor: 17.5; VACV mCherry inh: -5.5%

How did CCOC(=O)C(=CNc1nc(-c2ccccc2)c(C(=O)Nc2ccc(-c3ccccc3)cc2)s1)C(=O)OCC do in these assays?
CHX counter: -8.2; Shiga inhibitor: 5.8

How did CCOC(=O)Cc1ccc(NC(=O)NCc2c(-n3cccc3)sc3c2CCCC3)cc1 do in these assays?
MARV entry inh: 6.3%[46.1 µM]; LASV entry inh: -9.0%[46.1 µM]; Vaccinia Venus: -20.4%; VACV mCherry inh: -13.7%

How did CCC(=O)Oc1ccc(-c2nc(-c3cccnc3)no2)cc1 do in these assays?
MARV entry inh: inconclusive; CHX counter: 21.5*; LASV entry inh: inconclusive; Shiga inhibitor: 32.0*

How did O=C(c1ccncc1)N(c1ccc(N2CCOCC2)cc1)C(c1ccccc1)c1nc2ccccc2[nH]1 (stereo not given) do in these assays?
Vaccinia Venus: 2.6%; VACV mCherry inh: 49.8%

Results for O=C(CSc1ncn[nH]1)c1ccc2c(c1)OCO2 ?
MARV entry inh: inconclusive; CHX counter: 13.7*; LASV entry inh: 13.6%; Shiga inhibitor: 29.6

How did CC(=O)Nc1ccc(NC(=O)C/C(C)=N/NC(=O)C(=O)Nc2ccc(C)c(Cl)c2)cc1 do in these assays?
MARV entry inh: 4.2%[46.1 µM]; CHX counter: -0.4; LASV entry inh: 14.1%[46.1 µM]; Vaccinia Venus: -4.9%; Shiga inhibitor: 2.2; VACV mCherry inh: -17.3%

Results for O=C(Cn1ccsc1=NC(=O)c1ccco1)c1ccccc1 ?
MARV entry inh: 6.5%; CHX counter: 24.4*; LASV entry inh: 26.6%; Vaccinia Venus: -7.5%; Shiga inhibitor: 32.1; VACV mCherry inh: -13.2%

What do the screens show for `O=C(O)c1cc(N/N=C2/CC(c3ccccc3)Oc3ccccc32)ccc1Cl` (stereo not given)?
MARV entry inh: inconclusive; CHX counter: 40.2*; LASV entry inh: 2.4%; Vaccinia Venus: -13.4%; Shiga inhibitor: 54.2*; VACV mCherry inh: -14.4%

Results for O=C(Nc1nc2c(F)cc(F)cc2s1)C1CCN(C(=O)c2ccc(F)cc2)CC1 ?
MARV entry inh: 20.2%[46.1 µM]; LASV entry inh: 23.0%; Vaccinia Venus: -2.1%; VACV mCherry inh: inactive

What do the screens show for `N/C(=N\OC(=O)c1ccc(Cl)c([N+](=O)[O-])c1)c1ccccc1`?
CHX counter: -0.3; Shiga inhibitor: -1.6

Results for O=C(Nc1ccc(Cl)cc1)OCCN1CCOCC1 ?
MARV entry inh: 25.0%[46.1 µM]; LASV entry inh: 1.0%[46.1 µM]; Vaccinia Venus: 0.1%; VACV mCherry inh: inactive

How did Cc1ccc(S(=O)(=O)Nc2cccc3ncccc23)cc1 do in these assays?
CHX counter: -1.6; Vaccinia Venus: -7.7%; Shiga inhibitor: -4.0; VACV mCherry inh: -15.2%

How did O=C(NCc1ccc2c(c1)OCO2)Nc1ccc(F)cc1 do in these assays?
CHX counter: 36.8*; Shiga inhibitor: 44.5*

How did Nc1nc(N)nc(-c2ccccc2O)n1 do in these assays?
MARV entry inh: inconclusive; CHX counter: 30.5; LASV entry inh: 9.6%; Vaccinia Venus: -29.7%; Shiga inhibitor: 46.6*

What do the screens show for `COc1cc(/C=C(\C#N)c2ccccn2)ccc1OCc1ccccc1`?
MARV entry inh: 2.5%; CHX counter: 31.5*; LASV entry inh: 12.7%; Vaccinia Venus: -1.4%; Shiga inhibitor: 77.0*; VACV mCherry inh: inactive

Results for Cc1cc(N2CCOCC2)nc2ccc(NC(=S)N3CCCCC3C)cc12 (stereo not given) ?
MARV entry inh: 2.82µM*; CHX counter: 31.0*; LASV entry inh: inconclusive; Vaccinia Venus: inconclusive; Shiga inhibitor: 19.4; VACV mCherry inh: -64.2%

How did Cc1ccc(-c2ccccc2NC(=O)C2C3C=CC(C3)C2C(=O)O)o1 (stereo not given) do in these assays?
MARV entry inh: inconclusive; CHX counter: 12.5; LASV entry inh: -0.2%; Vaccinia Venus: -7.7%; Shiga inhibitor: 16.0; VACV mCherry inh: -10.5%

Results for CCOc1ccc2nc(NC(=O)c3ccccc3)sc2c1 ?
LASV entry inh: -0.9%[46.1 µM]; Vaccinia Venus: -6.7%; VACV mCherry inh: -6.0%

What do the screens show for `CCOC(=O)c1ccccc1NC(=O)c1sc2ncn(Cc3cccc(F)c3)c(=O)c2c1C`?
LASV entry inh: 12.3%[46.1 µM]; Vaccinia Venus: -12.9%; VACV mCherry inh: -5.4%

What do the screens show for `CCOC(=O)/C(C#N)=C\N(C)C`?
MARV entry inh: inconclusive; CHX counter: -3.9; LASV entry inh: 1.2%; Vaccinia Venus: -1.6%; Shiga inhibitor: -9.3; VACV mCherry inh: -12.5%

Results for CCOc1ccc2c(c1)sc(=NC(=O)C1CC1)n2C ?
MARV entry inh: 0.8%; CHX counter: 39.3*; LASV entry inh: -3.7%; Vaccinia Venus: -6.6%; Shiga inhibitor: 61.8*; VACV mCherry inh: -1.6%

What do the screens show for `COc1ccc(NC(=O)CSc2n[nH]c(=O)n2Cc2ccccc2)cc1Cl`?
MARV entry inh: inconclusive; CHX counter: -3.8; LASV entry inh: -16.5%; Vaccinia Venus: -15.0%; Shiga inhibitor: -17.2; VACV mCherry inh: -5.8%

What do the screens show for `COc1ccc(CC(=O)NNC(=O)[C@@H]2CCCC[C@@H]2C(=O)O)cc1`?
CHX counter: 4.6; Shiga inhibitor: -11.0

How did CCN(CC)CCOC(=O)C1(C2CCCCC2)CCCCC1 do in these assays?
MARV entry inh: 12.6µM*; CHX counter: -2.3; LASV entry inh: inconclusive; Vaccinia Venus: -19.1%; Shiga inhibitor: -9.1; VACV mCherry inh: -5.3%

Results for O=C(Nc1cccnc1Cl)c1cc(-c2ccc(Cl)cc2)on1 ?
MARV entry inh: 3.7%[46.1 µM]; CHX counter: -2.4; LASV entry inh: 3.8%[46.1 µM]; Vaccinia Venus: 1.7%; Shiga inhibitor: -3.4; VACV mCherry inh: -1.9%

What do the screens show for `O=C(Nc1cc(-c2ccccc2)[nH]n1)c1ccccc1`?
MARV entry inh: inconclusive; CHX counter: 33.7*; LASV entry inh: inconclusive; Vaccinia Venus: -15.9%[7.34 µM]; Shiga inhibitor: 78.7*; VACV mCherry inh: -3.0%[7.34 µM]

What do the screens show for `CCOC(=O)C1C(=O)N(C(=O)c2ccc(OC)cc2)CC1c1ccccc1` (stereo not given)?
MARV entry inh: 4.0%; CHX counter: 9.6*; LASV entry inh: 17.5%; Shiga inhibitor: 16.5

What do the screens show for `O=C(O)CCCC(=O)Nc1ccc(N2CCCC2)cc1`?
MARV entry inh: 5.3%[46.1 µM]; CHX counter: -1.2; LASV entry inh: 13.4%; Vaccinia Venus: -3.3%; Shiga inhibitor: -6.9; VACV mCherry inh: -10.4%

How did CCn1nc(C)c(CN2CCCC(C(=O)c3cccc(OC(C)C)c3)C2)c1C (stereo not given) do in these assays?
CHX counter: -1.5; Shiga inhibitor: -23.6

What do the screens show for `COc1cccc(-c2nc(=S)c3c(o2)CCCC3)c1`?
CHX counter: 42.2*; Vaccinia Venus: -13.9%; Shiga inhibitor: 120.4*; VACV mCherry inh: -13.9%
